From PubChem BioAssay (NCATS)
Results filed as inconclusive are left out. The source made the active and inactive calls. Calls come from the whole dose curve; as a rule, active = well fitted curve in the direction sought with a large enough effect; inconclusive = small, poorly fitted or top-dose-only effect, or another doubt; inactive = no such curve, though single readings can be large; an effect the other way counts as inactive or inconclusive.

Key:
MCC-13 = experiment: qHTS assay to identify novel small-molecules to repurpose for Merkel cell carcinoma treatment (AID 1296009); settings: MCC and control cell lines, CellTiter-Glo viability, 72 h; series mostly up to 46 µM; note: nearly all actives have a fitted effect of over 60% in size
Summary of the method: (§1)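 72 hr, 37 degree celsius; NPC 8-pt / MIPE 11-pt dose response; compound pinned in DMSO; CellTiter-Glo, 10 min RT, luminescence; normalized to no-cell and DMSO controls.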

MCC-26 = experiment: as above; settings: MCC and control cell lines, CellTiter-Glo viability, 72 h; series mostly up to 46 µM
Summary of the method: as §1

MKL-1 = experiment: as above; settings: MCC and control cell lines, CellTiter-Glo viability, 72 h; series mostly up to 46 µM
Summary of the method: as §1

MKL-2 = experiment: as above; settings: MCC and control cell lines, CellTiter-Glo viability, 72 h; series mostly up to 46 µM
Summary of the method: as §1

NIH3T3 = experiment: as above; settings: MCC and control cell lines, CellTiter-Glo viability, 72 h; at 44.8 µM (top of the series) unless noted
Summary of the method: as §1

UISO = experiment: as above; settings: MCC and control cell lines, CellTiter-Glo viability, 72 h; series mostly up to 46 µM
Summary of the method: as §1

WaGa = experiment: as above; settings: MCC and control cell lines, CellTiter-Glo viability, 72 h; series mostly up to 46 µM
Summary of the method: as §1

C33A = experiment: Primary qHTS to identify gynecologic anti-cancer compounds using libraries of approved drugs and bioactive compounds (AID 1345084); settings: Gynecologic cancer cell panel viability, ATPlite luminescence, 48 h; series mostly up to 57.5 µM; note: nearly all actives have a fitted effect of over 55% in size
Summary of the method: (§2)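 Five-concentration response, 48 h; readout is ATP-driven luciferase luminescence.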

CAOV3 = experiment: as above; settings: Gynecologic cancer cell panel viability, ATPlite luminescence, 48 h; series mostly up to 57.5 µM
Summary of the method: as §2

CASKI = experiment: as above; settings: Gynecologic cancer cell panel viability, ATPlite luminescence, 48 h; series mostly up to 57.5 µM
Summary of the method: as §2

Es-2 = experiment: as above; settings: Gynecologic cancer cell panel viability, ATPlite luminescence, 48 h; series mostly up to 57.5 µM
Summary of the method: as §2

HeLa = experiment: as above; settings: Gynecologic cancer cell panel viability, ATPlite luminescence, 48 h; series mostly up to 57.5 µM
Summary of the method: as §2

Hek293T = experiment: as above; settings: Gynecologic cancer cell panel viability, ATPlite luminescence, 48 h, control line for the selectivity index; series mostly up to 57.5 µM
Summary of the method: as §2

JEG-3 = experiment: as above; settings: Gynecologic cancer cell panel viability, ATPlite luminescence, 48 h; series mostly up to 57.5 µM
Summary of the method: as §2

OV90 = experiment: as above; settings: Gynecologic cancer cell panel viability, ATPlite luminescence, 48 h; series mostly up to 57.5 µM
Summary of the method: as §2

PA-1 = experiment: as above; settings: Gynecologic cancer cell panel viability, ATPlite luminescence, 48 h; series mostly up to 57.5 µM
Summary of the method: as §2

SKOV3 = experiment: as above; settings: Gynecologic cancer cell panel viability, ATPlite luminescence, 48 h; series mostly up to 57.5 µM
Summary of the method: as §2

Tov-21-G = experiment: as above; settings: Gynecologic cancer cell panel viability, ATPlite luminescence, 48 h; series mostly up to 57.5 µM
Summary of the method: as §2

Tov112D = experiment: as above; settings: Gynecologic cancer cell panel viability, ATPlite luminescence, 48 h; series mostly up to 57.5 µM
Summary of the method: as §2

[1] = Drug repurposing screens with cells derived from glioblastoma tumor samples (AID 1345199); settings: GBM patient neurospheres viability, ATP luminescence, 48 h; note: nearly all actives have a fitted effect of over 40% in size
Summary of the method: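 Four patient lines of CD133+ GBM neurospheres were screened at several concentrations; hits were retested in those lines plus three slower-growing GBM lines, using 48-hour treatment and ATP-based viability.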

[2] = at 45.9 µM (top of the series), tumour line B
[3] = at 45.9 µM (top of the series), tumour line D
[4] = at 46 µM (top of the series), tumour line A
[5] = at 46.1 µM (top of the series), tumour line C
[6] = at 20 µM (top of the series), tumour line C
[7] = at 21.2 µM (top of the series), tumour line B
[8] = at 21.2 µM (top of the series), tumour line D
% is set by controls: 0 for no effect and ±100 for the full control effect.

CC1(C)S[C@@H]2[C@H](N=CN3CCCCCC3)C(=O)N2[C@H]1C(=O)O
inactive: outcome (MCC-13) | outcome (MCC-26) | outcome (MKL-1) | outcome (MKL-2) | outcome (NIH3T3) | outcome (UISO) | outcome (WaGa) | outcome (C33A) | outcome (CAOV3) | outcome (CASKI) | outcome (Es-2) | outcome (HeLa) | outcome (Hek293T) | outcome (JEG-3) | Potency (OV90) | outcome (PA-1) | outcome (SKOV3) | outcome (Tov-21-G) | outcome (Tov112D) | activity, negative = cell killing [1, 2] 0.648% | activity, negative = cell killing [1, 3] 9.1% | activity, negative = cell killing [1, 4] -11.3% | activity, negative = cell killing [1, 5] -4.3%

CN1C(=O)CC(c2ccccc2)C1=O (stereo not drawn)
inactive: outcome (MCC-13) | outcome (MCC-26) | outcome (MKL-1) | outcome (MKL-2) | outcome (NIH3T3) | outcome (UISO) | outcome (WaGa) | outcome (C33A) | outcome (CAOV3) | outcome (CASKI) | outcome (Es-2) | outcome (HeLa) | outcome (Hek293T) | outcome (JEG-3) | Potency (OV90) | outcome (PA-1) | outcome (SKOV3) | outcome (Tov-21-G) | outcome (Tov112D) | activity, negative = cell killing [1, 2] 3.75% | activity, negative = cell killing [1, 3] 1.43% | activity, negative = cell killing [1, 4] 1.73% | activity, negative = cell killing [1, 5] -11.6%

O=C(O)c1ccc[n+]([O-])c1
inactive: outcome (MCC-13) | outcome (MCC-26) | outcome (MKL-1) | outcome (MKL-2) | outcome (NIH3T3) | outcome (UISO) | outcome (WaGa) | outcome (C33A) | outcome (CAOV3) | outcome (CASKI) | outcome (Es-2) | outcome (HeLa) | outcome (Hek293T) | outcome (JEG-3) | Potency (OV90) | outcome (PA-1) | outcome (SKOV3) | outcome (Tov-21-G) | outcome (Tov112D) | activity, negative = cell killing [1, 2] -13.5% | activity, negative = cell killing [1, 3] 12.2% | activity, negative = cell killing [1, 4] -25.2% | activity, negative = cell killing [1, 5] -21.7%

CCCNC(C)C(=O)Nc1c(C)csc1C(=O)OC (stereo not drawn)
inactive: outcome (MCC-13) | outcome (MCC-26) | outcome (MKL-1) | outcome (MKL-2) | outcome (NIH3T3) | outcome (UISO) | outcome (WaGa) | outcome (C33A) | outcome (CAOV3) | outcome (CASKI) | outcome (Es-2) | outcome (HeLa) | outcome (Hek293T) | outcome (JEG-3) | Potency (OV90) | outcome (PA-1) | outcome (SKOV3) | outcome (Tov-21-G) | outcome (Tov112D) | activity, negative = cell killing [1, 6] 8.39% | activity, negative = cell killing [1, 7] -2.83% | activity, negative = cell killing [1, 8] -13.6% | activity, negative = cell killing ([1]; at 21.3 µM (top of the series), tumour line A) -41.7%

O=S1(=O)OC(c2ccc(O)cc2)(c2ccc(O)cc2)c2ccccc21
inactive: outcome (MCC-13) | outcome (MCC-26) | outcome (MKL-1) | outcome (MKL-2) | outcome (NIH3T3) | outcome (UISO) | outcome (WaGa) | outcome (C33A) | outcome (CAOV3) | outcome (CASKI) | outcome (Es-2) | outcome (HeLa) | outcome (Hek293T) | outcome (JEG-3) | Potency (OV90) | outcome (PA-1) | outcome (SKOV3) | outcome (Tov-21-G) | outcome (Tov112D) | activity, negative = cell killing [1, 2] -17.4% | activity, negative = cell killing [1, 3] -14.4% | activity, negative = cell killing [1, 5] 11.5%

O=C1c2ccccc2S(=O)(=O)N1CCCCN1CCN(c2ncccn2)CC1
inactive: outcome (MCC-13) | outcome (MCC-26) | outcome (MKL-1) | outcome (MKL-2) | outcome (NIH3T3) | outcome (UISO) | outcome (WaGa) | outcome (C33A) | outcome (CAOV3) | outcome (CASKI) | outcome (Es-2) | outcome (HeLa) | outcome (Hek293T) | outcome (JEG-3) | Potency (OV90) | outcome (PA-1) | outcome (SKOV3) | outcome (Tov-21-G) | outcome (Tov112D) | activity, negative = cell killing [1, 2] 1.94% | activity, negative = cell killing [1, 3] -19.1% | activity, negative = cell killing [1, 5] -25.2%

O=c1[nH]c2cc(C(F)(F)F)c(N3CCOCC3)cc2n(CP(=O)(O)O)c1=O
inactive: outcome (MCC-13) | outcome (MCC-26) | outcome (MKL-1) | outcome (MKL-2) | outcome (NIH3T3) | outcome (UISO) | outcome (WaGa) | outcome (C33A) | outcome (CAOV3) | outcome (CASKI) | outcome (Es-2) | outcome (HeLa) | outcome (Hek293T) | outcome (JEG-3) | Potency (OV90) | outcome (PA-1) | outcome (SKOV3) | outcome (Tov-21-G) | outcome (Tov112D) | activity, negative = cell killing [1, 2] -1.62% | activity, negative = cell killing [1, 3] -2.48% | activity, negative = cell killing [1, 5] -20.3%

NNc1nnc(NN)c2ccccc12
inactive: outcome (MCC-13) | outcome (MCC-26) | outcome (MKL-1) | outcome (MKL-2) | outcome (NIH3T3) | outcome (UISO) | outcome (WaGa) | outcome (C33A) | outcome (CAOV3) | outcome (CASKI) | outcome (Es-2) | outcome (HeLa) | outcome (Hek293T) | outcome (JEG-3) | Potency (OV90) | outcome (PA-1) | outcome (SKOV3) | outcome (Tov-21-G) | outcome (Tov112D) | activity, negative = cell killing [1, 2] -9.47% | activity, negative = cell killing [1, 3] -12.6% | activity, negative = cell killing [1, 5] -17.6%

CC(C)c1cc2c(cc1S(=O)(=O)O)[C@@]1(C)CCC[C@@](C)(C(=O)O)[C@@H]1CC2
inactive: outcome (MCC-13) | outcome (MCC-26) | outcome (MKL-1) | outcome (MKL-2) | outcome (NIH3T3) | outcome (UISO) | outcome (WaGa) | outcome (C33A) | outcome (CAOV3) | outcome (CASKI) | outcome (Es-2) | outcome (HeLa) | outcome (Hek293T) | outcome (JEG-3) | Potency (OV90) | outcome (PA-1) | outcome (SKOV3) | outcome (Tov-21-G) | outcome (Tov112D) | activity, negative = cell killing [1, 2] -17.5% | activity, negative = cell killing [1, 3] -7.28% | activity, negative = cell killing [1, 4] -18.1% | activity, negative = cell killing [1, 5] -15.9%

CCOC(=O)OC(C)OC(=O)[C@@H]1N2C(=O)[C@@H](NC(=O)[C@H](N)c3ccccc3)[C@H]2SC1(C)C (stereo partly drawn)
inactive: outcome (MCC-13) | outcome (MCC-26) | outcome (MKL-1) | outcome (MKL-2) | outcome (NIH3T3) | outcome (UISO) | outcome (WaGa) | outcome (C33A) | outcome (CAOV3) | outcome (CASKI) | outcome (Es-2) | outcome (HeLa) | outcome (Hek293T) | outcome (JEG-3) | Potency (OV90) | outcome (PA-1) | outcome (SKOV3) | outcome (Tov-21-G) | outcome (Tov112D) | activity, negative = cell killing [1, 6] 7.44% | activity, negative = cell killing [1, 7] -8.91% | activity, negative = cell killing [1, 8] -1.55%

CC(N)CCCC(C)(C)O (stereo not drawn)
inactive: outcome (MCC-13) | outcome (MCC-26) | outcome (MKL-1) | outcome (MKL-2) | outcome (NIH3T3) | outcome (UISO) | outcome (WaGa) | outcome (C33A) | outcome (CAOV3) | outcome (CASKI) | outcome (Es-2) | outcome (HeLa) | outcome (Hek293T) | outcome (JEG-3) | Potency (OV90) | outcome (PA-1) | outcome (SKOV3) | outcome (Tov-21-G) | outcome (Tov112D) | activity, negative = cell killing [1, 2] -8.17% | activity, negative = cell killing [1, 3] -3.88% | activity, negative = cell killing [1, 4] -24.8% | activity, negative = cell killing [1, 5] -13.9%
